Measured values from ChEMBL document CHEMBL3988442, “University of Dundee, Small-Polar-MMV Screening Library” (2021).
Among all 38,000 compounds or so, about 1,200 (3.2%) showed an effect of 50% or more. The median lay at about -58%. The sample holds strong results, similar compounds and a random draw of the others, so the mix is not that of the screen.

What follows are compounds tested on Plasmodium falciparum (assay: Calibr Malaria Delayed Death Assay SOP). Conditions: concentration 4.99e-06 (unit not given; other assays of the set use mol/L).
Assay type: functional, organism-based
Parameters: scale not given: in the data most compounds retested in dose-response had high values
For `Cc1nonc1OCCNC(=O)CCCc1ccc(Cl)cc1`, the “Percent Effect” value was -154.2%. With `CNC(=O)C1(CCCc2ccncc2)CCN1.O=C(O)C(F)(F)F` (centres undefined) the “Percent Effect” value was -123.5%. `Cl.Cl.Cn1cnc2c(N3CCCC3)nc(C3CCNCC3)cc21` was tested, and the “Percent Effect” value was -34.14%. In the case of `COc1ccccc1OCCC(=O)NC1CCc2nc(C)cn2C1` (centres undefined), the “Percent Effect” value is reported as -82.15%. For `CCn1c(C)nnc1Sc1nn2cc(C)nc2s1`, the “Percent Effect” value was -124.9%. `Cc1ccc(C(C)(O)CNC(=O)CCn2ccnc2C(C)C)o1` (centres undefined) was tested, and the “Percent Effect” value was -68.59%. For `CCN(CC)S(=O)(=O)c1ccc(CNC(=O)N2CCC(C#N)CC2)cc1`, the “Percent Effect” value was -96.87%. With `COc1ncc(C2(O)CCN(Cc3cc(F)ccc3F)CC2)c(OC)n1.Cl` the “Percent Effect” value was -42.34%. With `CC(C)(C)c1nccc(N2CCN(C3CCS(=O)(=O)C3)CC2)n1` (centres undefined) the “Percent Effect” value was -36.45%. With `CC(C)[C@@H]1CN(C(=O)NCc2ccco2)C[C@H]1N(C)C` the “Percent Effect” value was -12.41%. `CN(C)[C@@H]1CCN(c2ncccn2)[C@H]1Cc1cccnc1.O=C(O)C(F)(F)F.O=C(O)C(F)(F)F` was tested, and the “Percent Effect” value was 10.59%. In the case of `CN(C)c1cc(C(=O)Nc2cccnc2N2CCSCC2)ccn1`, the “Percent Effect” value is reported as -48.21%. For `CC(=O)N1CCN(C[C@H]2CC[C@@H](Cc3ccc4ncccc4c3)O2)CC1`, the “Percent Effect” value was -19.65%. For `CNc1cc(C)nc(N2C[C@H](C3CC3)[C@@H](N)C2)n1`, the “Percent Effect” value was 87.7%. With `CCc1c(C)nc2ccccc2c1N1CCC(NC(C)=O)CC1` the “Percent Effect” value was 21.66%. In the case of `O=S(=O)(NC1=NCN(CCc2cccs2)CN1)c1ccc(Br)cc1`, the “Percent Effect” value is reported as -31.17%. For `CC1CCCCN1c1nc2c(c(=O)[nH]1)CCN(Cc1ccccc1F)C2` (centres undefined), the “Percent Effect” value was 13.92%. With `Cc1ccc(F)c(S(=O)(=O)NCCc2nnc[nH]2)c1` the “Percent Effect” value was -33.36%. `CC(=O)N1CCC(c2nc3ccc(-c4ccnn4C)cn3n2)CC1.O=C(O)C(F)(F)F` was tested, and the “Percent Effect” value was -57.67%. In the case of `O=C(CN1CCOCC1)Nc1ncc(Br)cc1Br`, the “Percent Effect” value is reported as -123.1%. For `Cc1ccccc1-n1cc(CNc2ncnc3c2CCNCC3)cn1`, the “Percent Effect” value was 25.52%. `CCC(=O)N1CCC2(CC1)COc1ccccc1S(=O)(=O)N(C)C2` was tested, and the “Percent Effect” value was -32.01%. In the case of `CCOc1cccc(CNC(=O)NCC(O)c2cccc(F)c2)c1` (centres undefined), the “Percent Effect” value is reported as -6.007%. For `O=C(c1ncccn1)N1C[C@@H]2COC[C@]2(COc2cccnc2)C1`, the “Percent Effect” value was -80.86%. In the case of `CCN(CC)Cc1cc(=O)n2c(n1)CN(C(=O)c1ccnnc1)CCC2.O=C(O)C(F)(F)F`, the “Percent Effect” value is reported as -110.9%. In the case of `COCCN(Cc1sccc1C)C(=O)C1CCCN(C(N)=O)C1` (centres undefined), the “Percent Effect” value is reported as -77.34%. In the case of `O=C(NCC(O)c1ccc(Cl)c(F)c1)NC1CC=CC1` (centres undefined), the “Percent Effect” value is reported as -17.82%. For `CCc1nc(CC(=O)N2CCCC2c2c(C)nn(C)c2OC)cs1` (centres undefined), the “Percent Effect” value was -39.25%. For `Cc1noc([C@@H]2CC[C@@H]3[C@@H](CCN3S(=O)(=O)c3ccccc3)O2)n1`, the “Percent Effect” value was -19.99%. In the case of `CCn1ccnc1CN(C)c1cc(C2CCCNC2)nc(C)n1` (centres undefined), the “Percent Effect” value is reported as -40.5%. For `COCC(=O)NCC[C@H]1CC(C)(C)Oc2ccccc21`, the “Percent Effect” value was -148.4%. In the case of `CCC1CN(CC(=O)NCCN2CCCCC2)c2ccccc2S1` (centres undefined), the “Percent Effect” value is reported as 71.16%. For `COc1ccc2c(C)c(C(=O)NCCCc3csc(N)n3)oc2c1`, the “Percent Effect” value was -56.16%. In the case of `Clc1ccccc1C1(c2ccnc(C3CCCC3)n2)CCNCC1`, the “Percent Effect” value is reported as 82.68%. For `COc1ccc(CC(C)(O)CNC(=O)c2cccs2)cc1` (centres undefined), the “Percent Effect” value was 88.99%. With `OC1(CNc2ccc(F)cc2)CCNCC1` the “Percent Effect” value was 9.673%. For `CSCc1noc(CN2CC(Cc3ccccc3)CC2=O)n1` (centres undefined), the “Percent Effect” value was -65.09%. `Cc1cc(C(=O)N2CCn3cc(CN4CCCCC4)nc3C2)no1` was tested, and the “Percent Effect” value was -18.56%. With `CN(Cc1cc(Br)cs1)Cc1nnsc1Cl` the “Percent Effect” value was -124.6%. `O=C(O)C(F)(F)F.c1ccc(C[C@H]2CN(Cc3nccs3)CC[C@@H]2OCC2CC2)cc1` was tested, and the “Percent Effect” value was 38.1%. For `CCn1cc(C(=O)NCc2cccnc2N(C)Cc2ccccc2)cn1`, the “Percent Effect” value was -74.6%. For `COC(=O)COn1c(SC)nc2ccccc2c1=O`, the “Percent Effect” value was -26.25%. With `CC(NCCc1nccn1Cc1ccccc1)c1ccsc1` (centres undefined) the “Percent Effect” value was 82.98%. For `CNC(=O)C1(c2cnccn2)CCCN1C(=O)c1cccnc1OC` (centres undefined), the “Percent Effect” value was -138.6%. `Cc1cccc2[nH]c(-c3cn(C4CCNCC4)nn3)nc12` was tested, and the “Percent Effect” value was 72.76%. In the case of `CCCc1cncnc1N1CCC(NCc2ccncc2)CC1`, the “Percent Effect” value is reported as 65.25%. In the case of `CC(c1ccc(F)cc1F)N1CCN(CCC(=O)O)CC1.Cl` (centres undefined), the “Percent Effect” value is reported as -12.88%. `O=C(c1c[nH]nn1)N1CCCC1C1CCCCC1` (centres undefined) was tested, and the “Percent Effect” value was 48.49%. With `CC(O)CN1CCC(CNCc2cccc(OC(C)C)c2)CC1` (centres undefined) the “Percent Effect” value was 61.47%. With `COc1c(CNCCc2c[nH]c3ccccc23)c(C)nn1C` the “Percent Effect” value was -66.3%. In the case of `CC1CCC(NC(=O)NCC(C)(C)CCS(C)(=O)=O)CC1` (centres undefined), the “Percent Effect” value is reported as -129.7%. In the case of `CC(C)c1nn(C)c(N(C)C)c1CNC1CCOc2ccccc21` (centres undefined), the “Percent Effect” value is reported as -13.52%. In the case of `O=S(=O)(c1ccccc1)N1CCC[C@]2(C[C@@H](OCC3CC3)CO2)C1`, the “Percent Effect” value is reported as -64.42%. In the case of `O=C(Nc1cccnc1)N(Cc1ccccc1)C1CC1`, the “Percent Effect” value is reported as -66.01%. In the case of `Cc1cccc2c(CCNC(=O)NCC[S+](C)[O-])c[nH]c12` (centres undefined), the “Percent Effect” value is reported as -101.3%. In the case of `CCC(CO)NC(=O)NCc1cc(C#N)ccc1F` (centres undefined), the “Percent Effect” value is reported as -31.58%. For `Cn1c(CN2CCOCC2)cc(=O)c(O)c1CN1CCOCC1`, the “Percent Effect” value was -232.2%. `O=C(NCCNC1CCN(c2nccs2)CC1)c1cccs1` was tested, and the “Percent Effect” value was -27.34%. In the case of `CSCCC(CO)NC(=O)c1ccc2[nH]/c(=N\S(C)(=O)=O)sc2c1` (centres undefined), the “Percent Effect” value is reported as -143.2%. `Cc1cc(-c2cnn(CCNC(=O)CCn3cccn3)c2C2CC2)on1` was tested, and the “Percent Effect” value was -69.32%. `CN(C)C(=O)Cc1nc(CN2CCCCC2Cn2cccn2)cs1` (centres undefined) was tested, and the “Percent Effect” value was -103.2%. With `O=C(C1CCOCC1)N1CCC2(CCN(Cc3nccs3)CC2)CC1.O=C(O)C(F)(F)F` the “Percent Effect” value was -69.08%. For `O=C(NC[C@H]1OC[C@@H](NC2CCC2)[C@@H]1O)Nc1ccccc1`, the “Percent Effect” value was -143.1%. In the case of `CCC(O)(CNCc1cc[nH]n1)c1ccc(Br)cc1` (centres undefined), the “Percent Effect” value is reported as 76.25%. With `CCCc1noc(CN2CCC(C(=O)Nc3cnn(CC)c3)CC2)n1` the “Percent Effect” value was -105%. In the case of `COCCN1C[C@@H]2[C@@H](OC)CCN(Cc3ccsc3)[C@@H]2C1.O=C(O)C(F)(F)F.O=C(O)C(F)(F)F`, the “Percent Effect” value is reported as 66.72%. With `Cc1cccc(CN2C[C@@H]3CCCO[C@@H]3[C@H](Nc3ccccn3)C2)n1` the “Percent Effect” value was 55.52%. In the case of `CC(O)CN1CCC(CNCc2cccc(C(F)(F)F)c2)CC1` (centres undefined), the “Percent Effect” value is reported as 82.43%. `CC(=O)N1CCC(NCc2cccnc2N(C)Cc2ccccc2)CC1` was tested, and the “Percent Effect” value was -58.67%. With `Cc1cccc(N2CCN(CCCNC(=O)c3cn[nH]c3C)CC2)c1` the “Percent Effect” value was -117.5%. In the case of `CN1CCN(C(=O)N2CCCC(c3nccn3CC3CCC3)C2)CC1` (centres undefined), the “Percent Effect” value is reported as -95.73%. With `CC(C)c1ccc(C(=O)N2CCOCC2CC(=O)c2ccco2)cn1` (centres undefined) the “Percent Effect” value was -33.41%. With `Cc1ccc(C)c(OCCN(C)C(=O)CCc2cn[nH]c2)c1` the “Percent Effect” value was -90.4%. With `O=C(NCC1(O)CCC1)c1c(O)cc(Cl)cc1Cl` the “Percent Effect” value was -101.6%. With `CN1CCCN(c2nccc(-c3c[nH]nc3-c3ccncc3)n2)CC1` the “Percent Effect” value was 65.32%. `COc1ccc(C(=O)Nc2ccc3ncn(C(C)C)c(=O)c3c2)cc1` was tested, and the “Percent Effect” value was 33.29%. In the case of `Nc1nc2c(c(N3CCC(CN4CCCC4=O)CC3)n1)CCNCC2`, the “Percent Effect” value is reported as -195.3%. In the case of `CCC(=O)N1CCC2(CCN(Cc3cccc(F)c3)CC2)CC1.O=C(O)C(F)(F)F`, the “Percent Effect” value is reported as -165.1%. For `COCCNC(=O)C[C@@H]1COC[C@H]2CN(C(=O)C3CCOCC3)C[C@@H]12`, the “Percent Effect” value was -84.55%. `CC1=C(CCN2CC[C@@H](N3CCC(O)CC3)[C@H](O)C2)C(C)(C)CCC1` was tested, and the “Percent Effect” value was -51.59%. For `Cc1cc(C(=O)N2CCNC(=O)C2)c(C)n1Cc1ccccn1`, the “Percent Effect” value was -70.27%. In the case of `NCC1Cc2cc(-c3nccc(N4CCC(O)CC4)n3)cc(Cl)c2O1` (centres undefined), the “Percent Effect” value is reported as 79.64%. With `Fc1cnc(N2CCCC3(CCN(Cc4cccs4)C3)C2)nc1.O=C(O)C(F)(F)F.O=C(O)C(F)(F)F` (centres undefined) the “Percent Effect” value was 67.75%. For `Cc1ccccc1CC(=O)N1C[C@@H]2COC[C@]2(CN(C)C)C1.O=C(O)C(F)(F)F`, the “Percent Effect” value was -70.43%. For `COc1ccc(CN2C[C@H]3CCC[C@@H](CN(C)C4CC4)[C@H]3C2)cn1.O=C(O)C(F)(F)F.O=C(O)C(F)(F)F`, the “Percent Effect” value was 77%. `c1cncc(-c2nc3c(c(NCC4(c5ccncc5)CC4)n2)CCC3)c1` was tested, and the “Percent Effect” value was -35.93%. For `CN(Cc1ccco1)[C@@H]1CN(Cc2cnn(C)c2)[C@@H]2CCCO[C@H]12.O=C(O)C(F)(F)F.O=C(O)C(F)(F)F`, the “Percent Effect” value was 23.66%. For `CC(C)NC(=O)C1CN(C(=O)Cc2ccccc2)CC12CCOCC2` (centres undefined), the “Percent Effect” value was -95.53%. With `Cc1ccccc1CNc1ccccc1OCC(=O)N1CCOCC1` the “Percent Effect” value was 13.74%. For `Cc1cc(NC(=O)C2CN(Cc3ccccc3)CCO2)ccn1` (centres undefined), the “Percent Effect” value was -48%. In the case of `CN(Cc1cc(Br)cn1C)C(=O)c1cccnc1`, the “Percent Effect” value is reported as -12.65%. `CN(CC(=O)Nc1cccc(F)c1)Cc1nc(N)nc(N(C)C)n1` was tested, and the “Percent Effect” value was -117.7%. `O=C(C1CC2(CCNCC2)CN1)N1CCN(c2ccccc2)CC1` (centres undefined) was tested, and the “Percent Effect” value was -125.3%. In the case of `CC(C)COCCCNC(=O)c1cccnc1N1CCOCC1`, the “Percent Effect” value is reported as -144.5%. For `Cc1cc(CC(C)Nc2nc(-c3cccnc3)nc3c2CNC3)[nH]n1` (centres undefined), the “Percent Effect” value was -0.4892%. For `CC(C)C1SCC(=O)Nc2c1cnn2-c1ccc(Cl)cc1F` (centres undefined), the “Percent Effect” value was -28.94%. With `O=C(O)C(F)(F)F.O=C(O)C(F)(F)F.O=C(O)c1c(-c2cncnc2)ncc2c1CCN(Cc1ccco1)C2` the “Percent Effect” value was -132.8%. `O=C(O)C(F)(F)F.O=C([C@@H]1CCO[C@@H]2CCN(Cc3cccs3)C[C@H]21)N1CCCCO1` was tested, and the “Percent Effect” value was -36.32%. With `Cc1nc(N2CCCC2)nc2c1CCN(C(=O)N(C)C)CC2` the “Percent Effect” value was -58.26%.
